Data from PubChem BioAssay AID1117361 (Southern Research Institute, 2015).
Screen size: about 3,600 compounds; about 900 (25%) were called active. The rule behind the calls is not given here. A selection follows. Results with a measured potency or affinity are listed apart.

target: Protein Tat (Human immunodeficiency virus type 1 group M subtype B (isolate HXB2)) (UniProt P04608); experiment: inhibitors of Tat binding to TAR RNA, dose response, counter-screen for Vif-APOBEC3G degradation inhibitor project, biochemical, fluorescence polarization, FAM-labeled TAR RNA (AID 1117361); details: outcome: dose series up to 100 µM unless noted; series mostly up to 100 µM; inhibition: at the top concentration

Q: With `CC(=O)NNC(=O)C(O)(c1ccccc1)c1ccccc1` as the compound, how does the “inhibition” value read?
A: 6.08% (inactive)

Q: Which “inhibition” value does the source give for `CCc1ccc(S(=O)(=O)/N=C2\C=CC(=O)c3ccccc32)cc1` here?
A: 22.3% (inactive)

Q: Which “inhibition” value does the source give for `CC(C)c1ccc(S(=O)(=O)/N=C2/C=CC(=O)c3ccccc32)cc1` here?
A: 13.2% (inactive)

Q: `CN(C)c1ccc(NC(=O)Nc2cccc(Cl)c2)cc1` was tested. Which “inhibition” value did it give?
A: 6.08% (inactive)

Q: With `COc1ccc(C(=O)N2CCCN(C)CC2)cc1S(=O)(=O)N1CCCc2ccccc21` as the compound, how does the “inhibition” value read?
A: 2.03% (inactive)

Q: Which “inhibition” value does the source give for `COC(=O)C1=C(C)NC(=O)NC1c1ccc2c(c1)OCO2` (centres undefined) here?
A: 5.01% (inactive)

Q: How did the “inhibition” value turn out when `Cc1ccc(CCNC(=O)C2CCN(S(=O)(=O)c3ccc4c(c3)CCC(=O)N4)CC2)cc1` was run?
A: 6.76% (inactive)

Q: For `CC1CCCC(NC(=O)C2CCC(CNc3c(N4CCCC4)c(=O)c3=O)CC2)C1C` (centres undefined), which “inhibition” value is on record?
A: 3.3% (inactive)

Q: For `CCOC(=O)c1c(C)[nH]c(C(=O)COC(=O)CN2C(=O)C3CCCCC3C2=O)c1C` (centres undefined), which outcome is on record?
A: inactive

Q: `COc1ccc(C(=O)OCC(=O)c2c(N)n(C)c(=O)n(C)c2=O)cc1OC` was tested. Which “inhibition” value did it give?
A: 4.12% (inactive)

Q: For `COc1ccc(CC(=O)Oc2ccc(F)c(F)c2)cc1S(=O)(=O)N1CCOCC1`, which outcome is on record?
A: inactive

Q: With `CC1(C)CCN(Cc2ccccc2)C1CC#N` (centres undefined) as the compound, how does the “inhibition” value read?
A: 12.8% (inactive)

Q: `COC(=O)c1cnn2c(C)c(Cc3cccc(F)c3)c(C)nc12` was tested. Which outcome did it give?
A: inactive

Q: With `COC(=O)C1CCN(C(=O)NC(C)(C)C)CC1` as the compound, how does the outcome read?
A: inactive

Q: Which “inhibition” value does the source give for `COc1cc2oc3ccccc3c2cc1N(CC(=O)N(C)C)S(=O)(=O)c1ccccc1` here?
A: 4.05% (inactive)

Q: Which “inhibition” value does the source give for `CCOc1cc(C2NC(=O)NC(C)=C2C(=O)NCc2ccccc2)c(Cl)cc1O` (centres undefined) here?
A: 2.7% (inactive)

Q: `O=C(O)c1ccc(S(=O)(=O)c2ccc3c(c2)C(=O)N(Cc2ccco2)C3=O)cc1` was tested. Which “inhibition” value did it give?
A: 29.3% (inactive)

Q: For `Cn1c(N)c(C(=O)CCl)c(=O)n(Cc2ccccc2)c1=O`, which outcome is on record?
A: inactive

Q: How did the “inhibition” value turn out when `c1ccc(Cn2nnnc2-c2ccco2)cc1` was run?
A: 13.5% (inactive)

Q: With `O=C1c2ccccc2C(=O)N1CCC(c1ccc(F)cc1)c1ccco1` (centres undefined) as the compound, how does the outcome read?
A: inactive

Q: For `CC1CCCCN1C(=O)c1ccc(S(=O)(=O)N2CCCCC2C)cc1` (centres undefined), which “inhibition” value is on record?
A: 0.68% (inactive)

Q: How did the “inhibition” value turn out when `COCCn1c(COc2cccc(OC)c2)nnc1SCC(=O)N1CCOCC1` was run?
A: 2.03% (inactive)

Q: With `NC(=O)C[C@@H]1N[C@]2(C(=O)Nc3ccccc32)[C@@H]2C(=O)N(c3cc(C(F)(F)F)ccc3Cl)C(=O)[C@H]12` as the compound, how does the “inhibition” value read?
A: 18.9% (inactive)

Q: For `CCn1c(C(=O)OC)cc2c1ccn2-c1ccc(F)cc1`, which “inhibition” value is on record?
A: 2.03% (inactive)

Q: `Cc1cccc(N(C(=O)c2ccc(Cl)cc2)C2CS(=O)(=O)CC2OC(=O)c2ccc(Cl)cc2)c1` (centres undefined) was tested. Which outcome did it give?
A: inactive

Q: How did the “inhibition” value turn out when `O=C(CSc1nncs1)NC(=O)NCc1ccccc1` was run?
A: 3.38% (inactive)

Q: For `COc1ccccc1C(=O)C1CCCN(Cc2ccc3c(c2)OCCO3)C1` (centres undefined), which “inhibition” value is on record?
A: 9.07% (inactive)

Q: How did the outcome turn out when `COC(=O)c1c(C)[nH]c(C(=O)CSc2ccc(Cl)cc2)c1C` was run?
A: inactive

Q: For `Cn1nccc1NC(=O)Nc1ccc(Cl)cc1`, which outcome is on record?
A: inactive

Q: Which “inhibition” value does the source give for `CC(C)(C)c1ccc(NC(=O)N2CCN(c3ccc([N+](=O)[O-])cn3)CC2)cc1` here?
A: 7.42% (inactive)

Q: With `Cn1nc(C(=O)OCC(=O)N2CCc3ccccc32)c2ccccc2c1=O` as the compound, how does the “inhibition” value read?
A: 3.38% (inactive)

Q: With `Cc1ccc(C2(C(F)(F)F)NC(=O)N3CCN=C3S2)cc1` (centres undefined) as the compound, how does the “inhibition” value read?
A: 8.78% (inactive)

Q: `Cc1nc(N2CCN(Cc3ccccc3)CC2)nc2c1C(=O)CCC2` was tested. Which “inhibition” value did it give?
A: 15.5% (inactive)

Q: Which “inhibition” value does the source give for `CCOc1ccc(NC(=O)CCS(=O)(=O)c2ccc(Br)cc2)cc1` here?
A: 16.4% (inactive)

Q: For `COc1ccc(Cl)cc1NC(=O)CCS(=O)(=O)c1ccc(Br)cc1`, which “inhibition” value is on record?
A: 9.02% (inactive)

Q: With `NS(=O)(=O)c1ccc(CCNC(=O)CCS(=O)(=O)c2ccc(Br)cc2)cc1` as the compound, how does the outcome read?
A: inactive

Q: Which “inhibition” value does the source give for `CCc1cccc(NC(=O)CCS(=O)(=O)c2ccc(Br)cc2)c1` here?
A: 5.68% (inactive)

Q: Which “inhibition” value does the source give for `CCOc1ccccc1NC(=O)CCS(=O)(=O)c1ccc(Br)cc1` here?
A: 1.67% (inactive)

Q: With `O=C(CCS(=O)(=O)c1ccc(Br)cc1)NCCc1ccccc1` as the compound, how does the outcome read?
A: inactive

Q: `Cc1ccccc1OCCC(=O)Nc1ccccc1C(=O)NC1CC1` was tested. Which outcome did it give?
A: inactive

Q: How did the “inhibition” value turn out when `OC(c1ccc(Cl)cc1)C(O)c1nc2ccccc2[nH]1` (centres undefined) was run?
A: 1.67% (inactive)

Q: `CCCCOc1ccc(C(=O)NCC(=O)NCC(=O)OCC)cc1` was tested. Which “inhibition” value did it give?
A: 26.4% (inactive)

Q: How did the outcome turn out when `CCCCn1nc(C(=O)O)ccc1=O` was run?
A: inactive

Q: For `COc1ccc(CNC(=O)c2sc3nc4c(c(C(F)(F)F)c3c2N)CCC4)cc1OC`, which outcome is on record?
A: inactive

Q: `CC(=O)Nc1ccc(NC(=O)C(C)OC(=O)CC23CC4CC(CC(Br)(C4)C2)C3)cc1` (centres undefined) was tested. Which outcome did it give?
A: inactive

Q: With `CC1CCCN(CC(O)CN2CCN(CC(O)CN3CCCC(C)C3)C(C)C2)C1` (centres undefined) as the compound, how does the outcome read?
A: inactive

Q: With `CCCC(=O)C1=C(N(C)c2ccccc2)CC(C)(C)CC1=O` as the compound, how does the outcome read?
A: inactive

Q: With `CCCc1n[nH]c2c1C(=O)C(C(=O)OC)C(C)(C)C2` (centres undefined) as the compound, how does the “inhibition” value read?
A: 3.38% (inactive)

Q: Which outcome does the source give for `COC(=O)C1C(O)=C(C=Nc2ccc(N)cc2)C(=O)CC1(C)C` (centres undefined) here?
A: inactive

Q: How did the outcome turn out when `O=C(Nc1nnc(SCc2c(Cl)cccc2Cl)s1)c1cccc([N+](=O)[O-])c1` was run?
A: inactive

Q: With `CCOC(=O)N1CCC(Nc2c(-c3ccc(C)cc3)c(=O)c2=O)CC1` as the compound, how does the “inhibition” value read?
A: 5.46% (inactive)

Q: `O=C(Cn1cnc2c(cnn2-c2ccc(F)cc2)c1=O)N1CCN(c2ccccc2)CC1` was tested. Which outcome did it give?
A: inactive

Q: With `COc1cc(C)c(C2NC(=O)c3ccccc3N2)cc1C` (centres undefined) as the compound, how does the “inhibition” value read?
A: 6.35% (inactive)

Q: For `COc1cc(C2Nc3cccc4cccc(c34)N2)cc(OC)c1OC(C)=O`, which outcome is on record?
A: inactive

Q: How did the “inhibition” value turn out when `CCOC(=O)c1sc(C)c2c(=O)n(CCc3ccccc3)nnc12` was run?
A: 6.76% (inactive)

Q: `O=C(/C=C/Nc1ccccc1Br)c1ccccn1` was tested. Which “inhibition” value did it give?
A: 14.2% (inactive)

Q: How did the “inhibition” value turn out when `Cc1ccc(C)c(S(=O)(=O)Nc2ccccc2C(=O)Nc2ccccc2N2CCOCC2)c1` was run?
A: 0.68% (inactive)

Q: `O=C(CSc1ncn[nH]1)Nc1c(Br)cc([N+](=O)[O-])cc1Br` was tested. Which “inhibition” value did it give?
A: 2.05% (inactive)

Q: For `COc1ccccc1NS(=O)(=O)c1cc(C(=O)NCCN2CCOCC2)ccc1Cl`, which outcome is on record?
A: inactive

Q: Which outcome does the source give for `O=C(CSc1ncn[nH]1)Nc1nc(-c2ccccc2)ns1` here?
A: inactive

Q: How did the “inhibition” value turn out when `COc1cccc(OC)c1C(=O)Nc1cc(Cl)ccc1N1CCOCC1` was run?
A: 6.76% (inactive)

Q: How did the “inhibition” value turn out when `CCOc1cc(NC(=S)NCC(C)C)c(OCC)cc1NC(=O)c1cccs1` was run?
A: 2.73% (inactive)

Q: Which outcome does the source give for `CN1CCN(S(=O)(=O)Cc2ccc(Cl)cc2)CC1` here?
A: inactive

Q: With `O=C(NCc1ccccc1)/C(=C/c1ccc(OC(F)F)cc1)c1ccccc1` as the compound, how does the outcome read?
A: inactive

Q: `O=C(CCS(=O)(=O)c1ccc(Br)cc1)N1CCN(c2ccc(F)cc2)CC1` was tested. Which “inhibition” value did it give?
A: 4.12% (inactive)

Q: Which “inhibition” value does the source give for `Cc1ccc(C(C)C)c(OCCCN2CC(C)OC(C)C2)c1` (centres undefined) here?
A: 0.68% (inactive)

Q: How did the “inhibition” value turn out when `COC(=O)c1ccccc1NC(=O)CSCC(=O)Nc1ccccc1` was run?
A: 9.46% (inactive)

Q: With `COC(=O)c1ccccc1NC(=O)C(C)Oc1ccccc1` (centres undefined) as the compound, how does the outcome read?
A: inactive

Q: How did the “inhibition” value turn out when `Cc1nnc(-c2cnn(C)c2N)n1Cc1ccc(Cl)cc1` was run?
A: 2.7% (inactive)
